Screening results deposited in PubChem by several laboratories.
PriA SSB inh: inhibitors of Klebsiella pneumoniae PriA binding to SSB C-terminal tail | AlphaScreen SSBct-PriA binding, biotinylated peptide | AID 1272365 | inhibition, % at 33 µM | 430,000 compounds, 0.6% hits; in the data active = inhibition mostly above about 37%, no sharp cut-off; inactive = mostly below about 20%;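 also: plate controls were negative control peptide for no effect and reference peptide for full effect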
SARS 3CLpro inh: SARS-CoV 3CLpro protease inhibition; P0C6X7; recombinant SARS-CoV 3CLpro, quenched FRET peptide cleavage; inhibition, % at 6 µM; 290,000 compounds, 0.14% hits; AID 1706; in the data active = inhibition above about 12%
BJeLR lethal: kills HRASV12-expressing BJeLR cells; BJeLR (HRASV12) viability, CellTiter-Glo ATP luminescence, 48 h; inhibition, % (concentration not given with the values); 300,000 compounds, 0.17% hits; AID 1554; in the data active = inhibition above about 50%
Starred values were filed as active, the others as inactive; i = inactive; / = no result shown; + = active, no number; ! = repeats disagree. The list is not random: actives were taken first. Their share in the collection is about 0.78%.

SMILES | PriA SSB inh | SARS 3CLpro inh | BJeLR lethal
Cc1ccc(C(=O)Sc2cccccc2=O)cc1 | 6.4 | 9.4 | 103.8*
Cc1ccc(CNS(=O)(=O)c2ccc(-c3cnc(C4CC4)o3)cc2)cc1 | -5.4 | 4.0 | -1.2
COc1ccc(-c2csc(NC(=O)/C=C/c3cccs3)n2)cc1OC | 1.0 | / | /
CS(=O)(=O)N1CCN(c2ccc(-c3noc(C(F)(F)F)n3)cn2)CC1 | -22.0 | / | /
COc1cccc(NC(=O)n2ncc3c(C)cccc32)c1 | -12.0 | -0.7 | 53.9*
O=[N+]([O-])c1ccccc1Nc1ccccc1[N+](=O)[O-] | 0.5 | / | /
COc1ccc(NC(=O)c2c(O)c3c(C)c(C(=O)N(C)C)sc3[nH]c2=O)cc1Cl | -1.0 | / | /
CC1=CC(=O)C=C(C)C1=NC(=NS(=O)(=O)c1ccccc1)c1ccccc1 | 14.0 | / | /
Cc1cc(OC2CCN(C(=O)CCc3cccc(Oc4ccc(F)cc4)c3)C2)cc(=O)o1 (stereo unspecified) | -19.0 | / | /
COc1ccc(OC)c(-n2c(CNC(=O)c3ccc(S(=O)(=O)N(C)C)cc3)nnc2SCC(=O)N2CCc3ccccc32)c1 | 0.0 | / | /
CCN1CCCc2cc(CCNC(=O)c3ccc(Br)o3)ccc21 | +! | / | /
O=C(NCC(c1cccs1)N1CCc2ccccc21)c1ccc2c(c1)OCO2 (stereo unspecified) | 39.0* | / | /
CN1C(=O)c2cc(NC(=O)C3CCCC3)ccc2Oc2ccccc21 | -9.0 | / | /
FC(F)(F)c1cnc(C(c2ccccn2)c2ncn[nH]2)c(Cl)c1 (stereo unspecified) | 77.2* | -1.6 | 2.7
Cc1ccc(S(=O)(=O)Nc2ccc3c(c2)N(C(=O)c2cccs2)CC3)c(C)c1 | 9.0 | / | /
COc1cccc(C2SCCN2C(=O)c2cc3ccccc3o2)c1 (stereo unspecified) | -68.0 | / | /
COc1ccc(N=Nc2n(C)c3ccccc3[n+]2C)cc1 | / | 3.4 | 52.5*
O=[N+]([O-])c1cccnc1Sc1ccc(Br)cc1 | 47.9* | / | 3.9
Cc1cc(C(=O)Nc2ccncc2)ccc1[N+](=O)[O-] | 26.2 | 4.0 | -11.8
O=[N+]([O-])c1ccc(N=NN(CCO)CCO)cc1 | 2.2 | -0.8 | 0.4
O=C(Nc1ccc(Nc2ccccc2)cc1)c1ccc(Cl)c([N+](=O)[O-])c1 | 52.1* | 3.1 | -4.3
CCCN1CCCc2cc(CCNC(=O)C(=O)Nc3ccc(OC)cc3OC)ccc21 | 36.0 | / | /
COc1ccccc1-c1ccc(=O)n(CC(=O)N2CCN(C(c3ccccc3)c3ccccc3)CC2)n1 | -11.0 | / | /
COc1ccc(OC)c2sc(N(CCN3CCOCC3)C(=O)c3ccc4c(c3)CCCC4)nc12 | 41.0* | / | /
CCCN1CCCc2cc(CCNC(=O)c3ccccc3Cl)ccc21 | 53.0* | / | /
SMILES | PriA SSB inh | SARS 3CLpro inh | BJeLR lethal
CC(=O)Nc1ccc2c(c1)sc(=NC(=O)c1ccc(Br)s1)n2C | -11.0 | / | /
CCOc1ccc2ccccc2c1C(=O)NCC(C)(O)Cc1ccco1 (stereo unspecified) | 0.0 | / | /
O=C(NCCCN1CCN(CCCNC(=O)c2ccccc2F)CC1)c1ccccc1F | 61.3* | 8.1 | -1.4
COc1ccc2c(c1)CCC[C@@]2(O)CNC(=O)c1ccsc1 | 2.0 | / | /
c1cn(C2CCNC2)nn1 (stereo unspecified) | 3.0 | / | /
CCN(CC)c1ccc2nc3ccccc3[n+](CC)c2c1 | 41.8* | 0.9 | 39.7
Cc1cc(C)n(-c2nc3ccccc3c(=O)n2OC2CCCCC2)n1 | -10.9 | -0.1 | -6.0
Oc1oc(-c2ccccc2)nc1C=Nc1ccccc1 | -13.8 | 1.5 | -1.1
CCC1=Nc2cc(C(=O)NCc3ccco3)ccc2Sc2ccc(C)cc21 | 5.1 | -0.6 | 61.7*
Brc1ccc(Cn2c(-c3ccc(Br)o3)nc3ccccc32)o1 | 57.0*! | -3.6 | -7.3
O=C(Nc1ccc(S(=O)(=O)N2CCc3ccccc32)cc1)c1cccs1 | -4.0 | / | /
Cc1ccc(-n2ccnc2N2CCN(C(=O)c3ccc(C)c(C)c3)CC2)cc1 | 36.0* | / | /
Cc1ccc([N+](=O)[O-])cc1N=C(c1ccc([N+](=O)[O-])cc1)N1CCOCC1 | 16.2 | 2.4 | 2.0
COc1ccc(-[n+]2c(-c3ccccc3)cc(-c3ccc(C)cc3)cc2-c2ccccc2)cc1 | 11.1 | -1.4 | 71.8*
CCOC(=O)c1ccccc1NC(=O)CSc1nccn1Cc1ccc2c(c1)OCO2 | 43.0* | / | /
O=C(CCCN1C(=O)c2ccccc2C1=O)NCc1cccnc1 | -7.4 | -5.0 | 12.3
O=C(CN1CCN(C(=O)c2ccco2)CC1)c1cccs1 | 16.0 | / | /
COc1cccc(N2CCN(c3ncnc4c3[nH]c3ccccc34)CC2C)c1 (stereo unspecified) | / | -4.2 | 10.1
COc1ccc2nc3ccccc3nc2c1N | 48.1* | -2.5 | 4.3
O=C(NCc1ccc(F)cc1)N1CCC(c2nnc(C3CC3)s2)CC1 | -26.0 | / | /
O=C(CCS(=O)(=O)c1ccc(F)cc1)N1CCN(c2ccccc2)CC1 | 1.3 | / | 9.7
O=C(NCCCn1ccnc1)Nc1cc(Cl)cc(Cl)c1 | 56.5* | / | /
O=C(c1cc2ccccc2s1)N1CCN(c2cc(-n3cncn3)ncn2)CC1 | -7.0 | / | /
O=[N+]([O-])c1cnccc1Nc1cccc(F)c1 | 9.4 | -2.5 | -15.7
Cc1ccc(C)n1-c1ccc(N2CCOCC2)c([N+](=O)[O-])c1 | 12.8 | -4.3 | -2.1
SMILES | PriA SSB inh | SARS 3CLpro inh | BJeLR lethal
COc1ccc(OC)c2c1C(=O)c1ccccc1C2=O | 7.1 | -0.1 | -8.3
CCN1CCCc2cc(CCNC(=O)C(=O)NC(C)(C)C)ccc21 | 52.1 | / | /
COc1cccc(C(=O)Oc2c(CN3CCOCC3)cc(Cl)c3cccnc23)c1 | 25.9 | 4.5 | 5.8
O=C(Oc1c(Cl)cc(Cl)c2cccnc12)c1cccs1 | -38.8 | 2.5 | 1.0
O=C(O)Cc1ccc(O)c2ncccc12 | 86.8* | / | /
Nn1cnc2scc(-c3ccc(Cc4ccccc4)cc3)c2c1=O | 9.0 | / | /
COc1ccc2c(c1)C(=NNc1ccc(C(=O)O)cc1)c1cc(OC)ccc1-2 | 4.7 | -1.1 | 3.2
O=C(Cn1c(=O)oc2cc(S(=O)(=O)N3CCCC3)ccc21)NC1CCCCC1 | -13.0 | 0.5 | 2.0
O=C(Nc1ccc(Cl)cc1)Nc1nc(C(=O)O)cs1 | 87.0* | / | /
COc1cc(-c2nc3cnccn3c2Nc2ccc3c(c2)OCCO3)ccc1O | 21.9 | -2.9 | -2.5
O=S(=O)(c1ccc(Br)s1)N1CCC(Oc2cnccn2)C1 (stereo unspecified) | -5.0 | / | /
O=[N+]([O-])c1cc(S(=O)(=O)C(F)(F)F)ccc1N1CCN(c2ccccc2)CC1 | 47.1* | 1.0 | -7.2
Cc1cc(C(=O)N2CCC(C)CC2)on1 | -3.6 | 4.0 | 0.1
